Assay outcomes from PubChem.
BoNT A protease: blocks Botulinum neurotoxin A light chain protease; multiplex microsphere protease substrate cleavage, flow cytometry; inhibition, % at 10 µM; 0.17% of 360,000 active; AID 588499; further: plate controls were buffer without enzyme for full effect and enzyme alone for no effect
SSB-PriA inh: inhibitors of Klebsiella pneumoniae PriA binding to SSB C-terminal tail; inhibition, % at 33 µM; 0.6% of 430,000 active; AID 1272365; AlphaScreen SSBct-PriA binding, biotinylated peptide; in the data active means inhibition mostly above about 37%, no sharp cut-off; inactive means mostly below about 20%;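 further: plate controls were negative control peptide for no effect and reference peptide for full effect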
Anthrax LF inh2: anthrax lethal factor protease inhibition; multiplex microsphere protease cleavage assay, LF; inhibition, % at 10 µM; 0.12% of 360,000 active; further: plate controls were buffer without enzyme for full effect and enzyme alone for no effect
Target sequence (P15917 whole entry, looked up): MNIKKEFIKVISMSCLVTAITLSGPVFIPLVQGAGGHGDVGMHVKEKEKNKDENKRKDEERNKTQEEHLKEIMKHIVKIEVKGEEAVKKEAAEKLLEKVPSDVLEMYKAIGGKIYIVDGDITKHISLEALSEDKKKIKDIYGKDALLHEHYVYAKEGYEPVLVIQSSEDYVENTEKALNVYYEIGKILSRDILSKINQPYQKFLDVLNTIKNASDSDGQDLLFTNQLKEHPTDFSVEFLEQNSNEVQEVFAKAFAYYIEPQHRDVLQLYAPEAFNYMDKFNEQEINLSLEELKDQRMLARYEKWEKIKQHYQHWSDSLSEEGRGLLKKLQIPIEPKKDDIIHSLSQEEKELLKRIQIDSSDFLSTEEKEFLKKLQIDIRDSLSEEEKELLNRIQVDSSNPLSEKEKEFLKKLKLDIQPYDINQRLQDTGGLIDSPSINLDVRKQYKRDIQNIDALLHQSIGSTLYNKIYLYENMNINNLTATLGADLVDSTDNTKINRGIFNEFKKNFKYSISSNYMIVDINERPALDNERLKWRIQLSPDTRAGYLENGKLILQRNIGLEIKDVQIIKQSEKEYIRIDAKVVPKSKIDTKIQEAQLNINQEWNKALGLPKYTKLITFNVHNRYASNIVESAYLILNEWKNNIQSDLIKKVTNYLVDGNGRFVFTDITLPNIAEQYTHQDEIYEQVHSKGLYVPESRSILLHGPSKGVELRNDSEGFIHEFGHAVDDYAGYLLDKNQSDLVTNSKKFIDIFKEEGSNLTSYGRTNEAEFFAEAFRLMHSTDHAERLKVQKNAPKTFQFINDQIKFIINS
MazEF act: activators of E. coli MazEF toxin-antitoxin RNase | P0AE70 | FAM/BHQ RNA-DNA oligo cleavage fluorescence, 5 h | activation, % at 20 µM | 0.32% of 350,000 active; in the data active means activation above about 50%
Bead autofluor: flagged as autofluorescent in microsphere protease counterscreen; compound autofluorescence counterscreen, microsphere flow cytometry; active compounds read high; fluorescence intensity (test concentration not listed); 3.1% of 360,000 active; AID 624483; in the data active means fluorescence intensity above about 16000; inconclusive means no clear call, values can overlap the other calls
BoNT-F LC inh: BoNT F light chain protease inhibition; Multiplex microsphere protease cleavage assay, flow cytometry; AID 588497; inhibition, % at 10 µM; 0.22% of 360,000 active; in the data active means inhibition above about 35%, passing the limit was not always enough; inconclusive means no clear call, values can overlap the other calls; further: plate controls were buffer without enzyme for full effect and enzyme alone for no effect
Numbers without * were called inactive; ? = inconclusive; . = not tested or not shown; + = active, no number; ! = a repeat was not active. Only some compounds are listed: those with a hit (about 3.3% of all), similar ones and a draw of the others. Unless noted, no stated cut-off is given here; in the data, active means inhibition above about 30%; inconclusive means no clear call, values can overlap the other calls; inactive means below that.

SMILES | BoNT A protease | SSB-PriA inh | Anthrax LF inh2 | MazEF act | Bead autofluor | BoNT-F LC inh
CCOC(=O)C1=C(C)N=c2s/c(=C/c3ccccc3)c(=O)n2C1c1ccc(OC)c(OC)c1 (configuration not stated) | 1 | . | 4 | 85* | 4789 | -6
CN(Cc1ccccc1)C(=O)Nc1ccc(Cl)cc1 | . | 0 | . | -7 | . | .
C=CCn1cnc2c(c1=O)c1nc3ccccc3nc1n2/N=C/c1cccc(OC)c1 | ? | . | 0 | 8 | 21328* | 8
COc1ccc(C)c2sc(N(CCCn3ccnc3)C(=O)Cc3ccccc3)nc12 | . | 33* | . | . | . | .
Cc1c(CC(=O)N2C[C@H]3C[C@H](C2)c2cccc(=O)n2C3)c(=O)oc2cc3occ(C(C)(C)C)c3cc12 | . | -4 | . | . | . | .
Brc1cc2c(cc1C1Nc3ccccc3C3C=CCC31)OCO2 (configuration not stated) | 0 | 8 | -1 | 4 | 2442 | 0
O=C(Nc1nc(-c2ccccn2)cs1)c1ccc(NC(=O)c2cccs2)cc1 | . | 97* | . | . | . | .
CN1CCCc2cc(C(CNS(=O)(=O)c3cccc(Cl)c3)N(C)C)ccc21 (configuration not stated) | . | 26 | . | . | . | .
O=C(CCCN1C(=O)c2ccccc2C1=O)N1CCC(c2ccccc2)C1 (configuration not stated) | -4 | 0 | 2 | 3 | 20922* | -5
COc1cc(C2C(C#N)=C(N)OC3=C2C(=O)CCC3)c([N+](=O)[O-])cc1OC (configuration not stated) | 2 | 9 | 8 | 110* | 4261 | 11
COc1cccc(C2C(C(=O)c3ccc(C)o3)=C(O)C(=O)N2c2cc(C)on2)c1 (configuration not stated) | 1 | -10 | -2 | 0 | 5927 | 4
Cc1cccc(NC(=O)C2CCN(S(=O)(=O)c3cccs3)CC2)n1 | ? | -1 | 0 | -3 | 17032* | -5
CCC(=NCCO)c1c(O)n(-c2ccc(Cl)cc2)c(=O)[nH]c1=O | -3 | -12 | -6 | 3 | 23929* | -6
CCC(=O)OCCNc1cc(Sc2nc3ccccc3s2)c2nonc2c1[N+](=O)[O-] | ? | -3 | 17 | 17 | 15341 | 11
O=C(NCCn1ccnc1-c1ncccn1)c1ccc(Cl)s1 | . | 5 | . | . | . | .
CC1CN(Cc2ccc(C(=O)Nc3nc(-c4ccccn4)cs3)cc2)CC(C)O1 (configuration not stated) | . | 114* | . | . | . | .
O=C(NCCN1CCN(c2ccccc2F)CC1)c1cccc2ccccc12 | . | -8 | . | . | . | .
O=[N+]([O-])c1c(NCCCO)cc(Sc2nc3ccccc3s2)c2nonc12 | ? | -15 | -2 | 114* | 23409* | 2
c1ccc2sc(NC3=NCN(C4CCCCC4)CN3)nc2c1 | -1 | -9 | -6 | -1 | 9927 | 2
COc1ccc(C2C(=C(O)c3ccc(C)cc3)C(=O)C(=O)N2c2ccccn2)cc1OC (configuration not stated) | . | -3 | . | . | . | .
CSc1nc2ccc(NC(=O)c3ccc(S(=O)(=O)N4CCCCCC4)cc3)cc2s1 | . | -8 | . | . | . | .
Cc1ccccc1OCC(=O)Nc1onc2c1CSC2 | . | -1 | . | . | . | .
c1ccc(CCSc2nccn2-c2ccccc2)cc1 | 0 | 62* | -2 | -3 | 2857 | 2
Cc1cc(NC(=O)CSc2cn(Cc3ccccc3Cl)c3ccccc23)no1 | . | -15 | . | . | . | .
CCn1c(SCC(=O)c2c[nH]c3ccccc23)nnc1-c1cccs1 | . | -2 | . | 1 | . | .
SMILES | BoNT A protease | SSB-PriA inh | Anthrax LF inh2 | MazEF act | Bead autofluor | BoNT-F LC inh
Cc1ccc(C(=O)NC(=S)/C=C2\N(C)c3ccccc3C2(C)C)cc1 | 42* | 21 | 19 | -9 | 3476 | -7
COc1ccccc1N1CCN(C(CNC(=O)c2cc(OC)c(OC)c(OC)c2)c2cccnc2)CC1 (configuration not stated) | . | 0 | . | . | . | .
CCN1C(=O)/C(=C2\C=Cc3ccccc3N2CC)OC1=S | -1 | 41 | -2 | 235* | 10575 | -7
CCc1ccc(C(=O)CSc2n[nH]c(C)n2)cc1 | -1 | -14 | -3 | -7 | 21979* | -2
CCCN1CCCc2cc(CCNC(=O)Cc3ccc(F)cc3)ccc21 | . | 73* | . | . | . | .
CCCCNC(=O)Nc1ccc2c(c1)N(C)C(=O)c1ccccc1S2 | -3 | -3 | -4 | 8 | 3491 | -16
Cc1c(C(=O)N2CCN(c3ccccc3F)CC2)sc2nc(-c3ccccc3)cn12 | ? | -3 | -8 | 3 | 21586* | 0
COCCN(CC(=O)Oc1ccccc1P(=O)(OC)OC)Cc1ccccc1 | -4 | -4 | 28 | 10 | 4882 | 26
O=C(CSCc1ccccc1)Nc1ccc2c(c1)OCO2 | -1 | -14 | -9 | 4 | 4154 | ?
CC1(C)CC(=O)c2cc(OCC(=O)N3CCCCCC3)ccc2O1 | 16 | -12 | -17 | -3 | 14619 | 20
O=C(CSc1cccc2cccnc12)N/N=C/c1cccc(O)c1 | 0 | + | -3 | 4 | 3270 | -3
CC(CCC(=O)Nc1nncs1)C(=O)O (configuration not stated) | 0 | -8 | 0 | -2 | 5309 | 2
CC1(C)CC(=O)C2=C(C1)N(Cc1cccnc1)C(=O)C2(NC(=O)c1cccnc1)C(F)(F)F (configuration not stated) | 0 | -11 | 2 | 3 | 9303 | 0
Cc1cc(/C=C2/SC(=S)N(c3ccc([N+](=O)[O-])cc3)C2=O)c(C)n1-c1cccnc1 | 33* | 18 | 14 | -16 | 4024 | 2
Cc1ccccc1-n1c(SCC(=O)Nc2ccc3c(c2)OCO3)nnc1-c1ccccn1 | 0 | 42* | 19 | -1 | 7308 | -2
COC(=O)c1ccc(-n2nnnc2SCC(=O)NCc2cccc(C(=O)O)c2)cc1 | 0 | -14 | 3 | 11 | 8946 | 5
Cc1cc(C)nc(N2CCC(C(=O)NCc3cccs3)CC2)n1 | ? | -21 | 0 | -3 | 23240* | -4
O=C(O)c1ccccc1C(=O)Nc1ccccn1 | 1 | -13 | -2 | 0 | 23171* | 1
CC(C)C(=O)Nc1nc(-c2ccccc2)ns1 | ? | -9 | -7 | -11 | 22460* | 3
O=S(=O)(c1ccc2c(c1)OCCO2)N1CCN(c2ccc3nncn3n2)CC1 | . | 0 | . | . | . | .
Cn1c(C(=O)Nc2nc(-c3ccccn3)cs2)cc2ccccc21 | . | 93* | . | . | . | .
CCCCOc1ccc(C(=O)NCc2n[nH]c(=S)n2-c2cccc(C(F)(F)F)c2)cc1 | . | -7 | . | . | . | .
N#CCCSCc1ccc(C(=O)O)o1 | -1 | -7 | 0 | 9 | 7385 | -5
O=C(O)COCc1nc2ccccc2[nH]1 | -3 | -2 | 2 | 0 | 25242* | -1
O=C(Nc1cc(-n2ccc3ccccc32)ncn1)C1CC1 | . | -18 | . | . | . | .
SMILES | BoNT A protease | SSB-PriA inh | Anthrax LF inh2 | MazEF act | Bead autofluor | BoNT-F LC inh
CCN(CC)C(=O)Oc1ccc2c(=O)c(-c3ccccc3)coc2c1 | 2 | -14 | 0 | -18 | 21592* | 4
CCN1C(=O)C(CC(=O)NC2CCCCC2)N(CC)C1=O (configuration not stated) | -1 | -14 | -3 | 4 | 3377 | 0
Cc1cc(N2C(=O)C(=O)C(=C(O)c3ccc(F)cc3)C2c2ccc(F)cc2)no1 (configuration not stated) | . | -13 | . | . | . | .
CCCN1C(=O)/C(=C/c2cc(C)n(C)c2C)SC1=Nc1ccc(OC)cc1 | 0 | 16 | -8 | -1 | 2431 | 2
O=C(Cc1noc2ccccc12)N1CCSC(c2ccccc2Cl)CC1 (configuration not stated) | . | -11 | . | . | . | .
O=[N+]([O-])c1cc([N+](=O)[O-])c2cccnc2c1Cl | . | 81* | . | . | . | .
CCOc1cc(NC(=O)C2CCCO2)c(OCC)cc1NC(C)=O (configuration not stated) | -3 | -15 | -3 | 1 | 17626* | -8
CC1(C)CC(=O)C(c2c[nH]c3ccccc23)C(=O)C1 | 0 | 9 | 4 | 5 | 4444 | -1
COCCNC(=O)N1CCC(Oc2cccc(C)n2)CC1 | . | -8 | . | . | . | .
